According to PubChem BioAssay (Tox21):
Records with an inconclusive call do not appear. Activity calls are given as the source filed them. Unless noted, calls follow the shape of the dose curve; as a rule, active = well fitted curve in the direction sought with a large enough effect in the repeat runs; inconclusive = weak or mixed curves; inactive = no such curve, though single readings can be large; an effect the other way counts as inactive or inconclusive.

What was measured:
[1] = target: Thyrotropin-releasing hormone receptor (Homo sapiens) (UniProt P34981); assay: qHTS assay to identify small molecule agonists of the thyrotropin-releasing hormone receptor (TRHR) signaling pathway (AID 1346891; calls by dose curve; also: potency is read from the fitted curve at half-maximal effect; as to activation: series mostly up to about 58 µM)
Procedure, shortened: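 Screening of agonists relied on calcium signalling in HEK293 cells expressing human TRHR: dye loading 2 h at 37 °C preceded compound addition and a 3-min fluorescence time course.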

[2] = Human pregnane X receptor (PXR) small molecule agonists, qHTS cell viability counter screen (AID 1346977); also: nearly all actives have a fitted effect of over 50% in size; also: potency is read from the fitted curve at half-maximal effect
Procedure, shortened: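 Tox21 qHTS format; PXR-Luc HepG2, 2,000/well, charcoal-stripped FBS 5%. Cpd exposure 24hr. Read: CellTiter-Fluor fluorescence, multiplexed with luciferase.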

[3] = Caspase-3/7 induction in HepG2 cells by small molecules, qHTS assay (AID 1346978); also: nearly all actives have a fitted effect of over 15% in size
Procedure, shortened: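 Wild-type HepG2 cells, 2,000/well, settled 5 hr at 37 C and 5% CO2, then compound-treated for 17 hr; caspase-3/7 activity read by luminescent Caspase-Glo 3/7 after 30 min at room temperature.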

[4] = Caspase-3/7 induction in CHO-K1 cells by small molecules, qHTS cell viability counter screen (AID 1346979); also: nearly all actives have a fitted effect of over 35% in size; also: potency is read from the fitted curve at half-maximal effect
Procedure, shortened: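 CellTiter-Fluor viability check, qHTS format: wild-type CHO-K1, 16hr compound treatment, 1hr reagent incubation, fluorescence read.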

[5] = Caspase-3/7 induction in CHO-K1 cells by small molecules, qHTS assay (AID 1346980); also: nearly all actives have a fitted effect of over 15% in size
Procedure, shortened: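 Wild-type CHO-K1 cells exposed to compounds for 17hr at 37 C, 5% CO2. Caspase-3/7 activity then measured by Caspase-Glo 3/7 luminescence after 30min at room temperature.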

[6] = Caspase-3/7 induction in HepG2 cells by small molecules, qHTS cell viability counter screen (AID 1346981); also: nearly all actives have a fitted effect of over 30% in size; also: potency is read from the fitted curve at half-maximal effect
Procedure, shortened: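 HepG2, WT, 2,000 cells/well; 5 hr pre-incubation 37 C/5% CO2; compound pin-transferred from DMSO; 16 hr exposure; CellTiter-Fluor, 1 hr; fluorescence read.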

[7] = target: Nuclear receptor subfamily 1 group I member 2 (Homo sapiens) (UniProt O75469); assay: Human pregnane X receptor (PXR) small molecule agonists, qHTS assay (AID 1346982); also: nearly all actives have a fitted effect of over 35% in size; also: potency is read from the fitted curve at half-maximal effect
Procedure, shortened: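 Luciferase signal from ONE-Glo (30 min, room temperature) measured activation of hPXR-driven CYP3A4 reporter expression in PXR-Luc HepG2 cells treated with compounds for 24 hr at 37 C.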

[8] = target: Cytochrome P450 2D6 (Homo sapiens) (UniProt P10635); assay: Cytochrome P450 Family 2 Subfamily D Member 6 (CYP2D6) small molecule antagonists: luciferase reporter qHTS assay (AID 1671196); also: nearly all actives have a fitted effect of over 50% in size; also: potency is read from the fitted curve at half-maximal effect
Procedure, shortened: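 Read-out is luminescence from luciferin formed by CYP2D6 turnover of a proluciferin substrate, recorded as relative luminescence units. Reactions ran 1 h at room temperature after NADPH regeneration solution was added.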

[9] = target: Cytochrome P450 2C19 (Homo sapiens) (UniProt P33261); assay: Cytochrome P450 Family 2 Subfamily C Member 19 (CYP2C19) small molecule antagonists: luciferase reporter qHTS assay (AID 1671197); also: nearly all actives have a fitted effect of over 65% in size; also: potency is read from the fitted curve at half-maximal effect
Procedure, shortened: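 Luminescent readout of CYP2C19 activity: luciferin product detected 20 min after adding detection reagent. Before that, compound and enzyme-substrate mix preincubated 10 min at room temperature; NADPH-regenerating system started a 1 h, 37C reaction. Ketoconazole as positive control.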

[10] = target: Cytochrome P450 1A2 (Homo sapiens) (UniProt P05177); assay: Cytochrome P450 Family 1 Subfamily A Member 2 (CYP1A2) small molecule antagonists: luciferase reporter qHTS assay (AID 1671199); also: nearly all actives have a fitted effect of over 50% in size; also: potency is read from the fitted curve at half-maximal effect
Procedure, shortened: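 P450-Glo CYP1A2, 1536-well qHTS: enzyme/proluciferin substrate + cpd (DMSO), 10 min RT; NADPH regen, 1 h RT; detection reagent, 20 min; luminescence, RLU.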

[11] = target: Voltage-gated inwardly rectifying potassium channel KCNH2 (Homo sapiens) (UniProt Q12809); assay: Human Ether-a-go-go-Related Gene (hERG) channel small molecule antagonists: fluorescence cell-based qHTS assay (AID 1671200);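 also: hERG-expressing U2OS cells given a thallium stimulus after FluxOR II dye loading; series mostly up to about 77 µM; nearly all actives have a fitted effect of over 50% in size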
Procedure, shortened: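 Kinetic two-minute fluorescence traces, sampled at 1 s, were collected following thallium stimulus of U2OS cells (1000 per well) that had been cultured overnight at 37 C and loaded with FluxOR II.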

[12] = target: Cytochrome P450 3A4 (Homo sapiens) (UniProt P08684); assay: Cytochrome P450 Family 3 Subfamily A Member 4 (CYP3A4) small molecule antagonists: luciferase reporter qHTS assay (AID 1671201); also: nearly all actives have a fitted effect of over 50% in size; also: potency is read from the fitted curve at half-maximal effect
Procedure, shortened: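 Proluciferin-to-luciferin conversion by CYP3A4, NADPH-regenerated, 1 h RT; luminescence read as RLU. Ketoconazole as control.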

[13] = target: Cytochrome P450 2C9 (Homo sapiens) (UniProt P11712); assay: Cytochrome P450 Family 2 Subfamily C Member 9 (CYP2C9) small molecule antagonists: luciferase reporter qHTS assay (AID 1671198); also: nearly all actives have a fitted effect of over 50% in size; also: potency is read from the fitted curve at half-maximal effect
Procedure, shortened: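 P450-Glo proluciferin substrate with CYP2C9 enzyme; 10 min RT preincubation, then NADPH regeneration 1 h at 37C; luciferin detection reagent 20 min RT, luminescence in relative luminescence units.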

[14] = target: Nuclear receptor subfamily 1 group I member 2 (Rattus norvegicus) (UniProt Q9R1A7); assay: Rat pregnane X receptor (rPXR) activation by small molecules, qHTS assay (AID 1346983); conditions: rPXR luciferase reporter cells, One-Glo luminescence, 24 h; max activation: stronger effect = higher value; also: nearly all actives have a fitted effect of over 20% in size; also: potency is read from the fitted curve at half-maximal effect
Procedure, shortened: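 Cell-based rPXR activation assay: rPXR cells, 2,000 per well, rested 5hr at 37 C, then exposed to compounds in DMSO for 24 hr at 37 C. Luciferase activity read by One-Glo luminescence after 30 min at room temperature.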

[15] = target: Nuclear receptor subfamily 1 group I member 2 (Homo sapiens) (UniProt O75469); assay: CYP3A4 induction through human pregnane X receptor (PXR) by small molecules, qHTS assay (AID 1346984); also: nearly all actives have a fitted effect of over 40% in size; also: potency is read from the fitted curve at half-maximal effect
Procedure, shortened: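 Luminescence readout: luciferase signal after One-Glo (30 min, room temperature), following 3 h at 37C with 3uM final Luciferin-IPA P450 substrate. Cells were DPX-2 (HepG2, PXR/CYP3A4-luc co-transfected) dosed for 24 h.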

[16] = target: Nuclear receptor subfamily 1 group I member 2 (Homo sapiens) (UniProt O75469); assay: Human pregnane X receptor (PXR) activation by small molecules, qHTS assay (AID 1346985); also: nearly all actives have a fitted effect of over 40% in size; also: potency is read from the fitted curve at half-maximal effect
Procedure, shortened: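 DPX-2 cells (HepG2 co-transfected with a PXR response element and a CYP3A4-promoter luciferase construct) were seeded at 2,000 per well, rested 5 hr at 37C, then exposed to DMSO-dissolved compounds for 24 hr. Activation was read as luciferase luminescence.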
% is scaled to controls: 0 for no effect and ±100 for the full control effect.

Sequence of Thyrotropin-releasing hormone receptor (Homo sapiens) (P34981 whole entry, looked up): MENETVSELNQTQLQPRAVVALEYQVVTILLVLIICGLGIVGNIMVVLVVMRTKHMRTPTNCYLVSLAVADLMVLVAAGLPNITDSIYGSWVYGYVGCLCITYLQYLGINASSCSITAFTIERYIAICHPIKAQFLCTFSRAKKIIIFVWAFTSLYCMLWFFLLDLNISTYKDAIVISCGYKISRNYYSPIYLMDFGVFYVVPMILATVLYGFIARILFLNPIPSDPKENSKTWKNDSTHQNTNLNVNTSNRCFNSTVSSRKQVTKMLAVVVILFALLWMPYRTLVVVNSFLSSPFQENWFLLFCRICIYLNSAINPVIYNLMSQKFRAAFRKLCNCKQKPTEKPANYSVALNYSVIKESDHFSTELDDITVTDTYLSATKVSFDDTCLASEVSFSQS
Sequence of Cytochrome P450 2C9 (Homo sapiens) (P11712 whole entry, looked up): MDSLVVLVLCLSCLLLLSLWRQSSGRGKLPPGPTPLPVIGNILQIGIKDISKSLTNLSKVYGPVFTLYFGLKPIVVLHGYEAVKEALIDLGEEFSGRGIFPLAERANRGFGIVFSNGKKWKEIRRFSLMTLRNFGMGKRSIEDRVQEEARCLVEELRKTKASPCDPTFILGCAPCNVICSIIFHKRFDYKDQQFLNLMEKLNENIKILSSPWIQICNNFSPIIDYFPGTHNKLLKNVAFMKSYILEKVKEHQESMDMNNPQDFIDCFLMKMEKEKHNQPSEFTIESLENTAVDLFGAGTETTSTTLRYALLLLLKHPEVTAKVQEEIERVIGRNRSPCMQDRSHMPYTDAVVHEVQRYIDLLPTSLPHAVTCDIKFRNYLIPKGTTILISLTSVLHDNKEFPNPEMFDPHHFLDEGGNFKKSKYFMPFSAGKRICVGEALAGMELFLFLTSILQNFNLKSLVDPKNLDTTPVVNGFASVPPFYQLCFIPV
Sequence of Cytochrome P450 3A4 (Homo sapiens) (P08684 whole entry, looked up): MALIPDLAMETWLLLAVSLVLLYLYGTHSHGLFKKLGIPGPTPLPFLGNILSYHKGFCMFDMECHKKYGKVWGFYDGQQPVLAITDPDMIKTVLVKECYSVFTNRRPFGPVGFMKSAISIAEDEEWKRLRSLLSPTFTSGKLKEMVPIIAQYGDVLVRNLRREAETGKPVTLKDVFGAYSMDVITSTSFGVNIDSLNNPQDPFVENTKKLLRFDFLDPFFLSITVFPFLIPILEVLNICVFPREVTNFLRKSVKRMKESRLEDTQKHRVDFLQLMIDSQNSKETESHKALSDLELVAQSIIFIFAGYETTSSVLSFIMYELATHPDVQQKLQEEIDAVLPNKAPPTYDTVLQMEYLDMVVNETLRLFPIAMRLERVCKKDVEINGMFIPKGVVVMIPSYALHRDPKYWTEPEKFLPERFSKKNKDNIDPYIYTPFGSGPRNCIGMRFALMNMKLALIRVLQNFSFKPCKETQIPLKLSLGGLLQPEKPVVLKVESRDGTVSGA
Sequence of Nuclear receptor subfamily 1 group I member 2 (Homo sapiens) (O75469 whole entry, looked up): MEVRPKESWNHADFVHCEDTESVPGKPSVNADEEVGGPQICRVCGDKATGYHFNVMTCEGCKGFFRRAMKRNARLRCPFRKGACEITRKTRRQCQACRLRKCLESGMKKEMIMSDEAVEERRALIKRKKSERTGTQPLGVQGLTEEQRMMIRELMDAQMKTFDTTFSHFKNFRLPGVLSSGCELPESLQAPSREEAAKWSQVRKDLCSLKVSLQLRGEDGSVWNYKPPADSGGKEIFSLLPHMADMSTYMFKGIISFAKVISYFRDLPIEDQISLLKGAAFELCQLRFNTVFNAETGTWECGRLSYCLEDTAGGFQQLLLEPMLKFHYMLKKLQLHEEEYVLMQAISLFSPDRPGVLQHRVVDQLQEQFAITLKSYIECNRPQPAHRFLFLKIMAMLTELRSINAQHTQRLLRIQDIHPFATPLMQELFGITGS
Sequence of Cytochrome P450 1A2 (Homo sapiens) (P05177 whole entry, looked up): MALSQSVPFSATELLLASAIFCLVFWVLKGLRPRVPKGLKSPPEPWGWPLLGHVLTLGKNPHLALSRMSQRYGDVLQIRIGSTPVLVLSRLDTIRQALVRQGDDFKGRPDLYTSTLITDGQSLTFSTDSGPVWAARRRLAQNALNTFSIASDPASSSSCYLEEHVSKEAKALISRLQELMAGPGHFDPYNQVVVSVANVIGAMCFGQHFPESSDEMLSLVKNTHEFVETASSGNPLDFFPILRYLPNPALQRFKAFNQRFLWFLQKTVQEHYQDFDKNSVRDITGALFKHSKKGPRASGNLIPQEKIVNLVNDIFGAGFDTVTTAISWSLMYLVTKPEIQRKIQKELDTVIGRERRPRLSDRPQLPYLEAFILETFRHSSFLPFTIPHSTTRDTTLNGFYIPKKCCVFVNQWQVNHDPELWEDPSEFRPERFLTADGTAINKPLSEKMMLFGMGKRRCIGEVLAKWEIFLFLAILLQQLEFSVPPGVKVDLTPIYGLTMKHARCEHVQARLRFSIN
Sequence of Cytochrome P450 2D6 (Homo sapiens) (P10635 whole entry, looked up): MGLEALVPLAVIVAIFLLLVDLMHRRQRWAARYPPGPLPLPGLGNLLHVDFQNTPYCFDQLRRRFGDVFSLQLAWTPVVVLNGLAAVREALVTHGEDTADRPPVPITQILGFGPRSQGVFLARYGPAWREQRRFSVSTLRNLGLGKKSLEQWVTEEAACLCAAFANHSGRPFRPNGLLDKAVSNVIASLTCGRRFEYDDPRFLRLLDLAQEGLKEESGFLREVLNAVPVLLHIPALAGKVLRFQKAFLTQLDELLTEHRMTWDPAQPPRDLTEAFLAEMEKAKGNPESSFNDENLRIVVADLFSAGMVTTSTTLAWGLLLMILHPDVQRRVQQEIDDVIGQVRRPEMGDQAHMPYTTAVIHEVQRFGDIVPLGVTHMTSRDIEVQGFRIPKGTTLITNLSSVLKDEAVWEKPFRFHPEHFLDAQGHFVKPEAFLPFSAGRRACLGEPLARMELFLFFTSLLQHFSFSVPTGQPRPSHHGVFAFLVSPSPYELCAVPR
Sequence of Cytochrome P450 2C19 (Homo sapiens) (P33261 whole entry, looked up): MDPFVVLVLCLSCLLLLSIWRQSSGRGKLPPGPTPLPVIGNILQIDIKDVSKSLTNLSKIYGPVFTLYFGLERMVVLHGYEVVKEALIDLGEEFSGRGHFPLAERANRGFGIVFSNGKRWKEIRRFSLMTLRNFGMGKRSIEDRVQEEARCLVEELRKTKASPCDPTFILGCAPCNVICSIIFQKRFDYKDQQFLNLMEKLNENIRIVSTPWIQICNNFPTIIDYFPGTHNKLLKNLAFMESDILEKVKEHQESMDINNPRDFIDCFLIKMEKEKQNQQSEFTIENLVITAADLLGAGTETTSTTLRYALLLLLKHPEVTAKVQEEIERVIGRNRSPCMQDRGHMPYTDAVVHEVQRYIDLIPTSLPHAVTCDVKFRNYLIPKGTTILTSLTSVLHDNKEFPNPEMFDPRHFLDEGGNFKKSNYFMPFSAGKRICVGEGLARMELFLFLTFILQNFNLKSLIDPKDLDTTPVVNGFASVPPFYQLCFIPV
Sequence of Voltage-gated inwardly rectifying potassium channel KCNH2 (Homo sapiens) (Q12809 whole entry, looked up): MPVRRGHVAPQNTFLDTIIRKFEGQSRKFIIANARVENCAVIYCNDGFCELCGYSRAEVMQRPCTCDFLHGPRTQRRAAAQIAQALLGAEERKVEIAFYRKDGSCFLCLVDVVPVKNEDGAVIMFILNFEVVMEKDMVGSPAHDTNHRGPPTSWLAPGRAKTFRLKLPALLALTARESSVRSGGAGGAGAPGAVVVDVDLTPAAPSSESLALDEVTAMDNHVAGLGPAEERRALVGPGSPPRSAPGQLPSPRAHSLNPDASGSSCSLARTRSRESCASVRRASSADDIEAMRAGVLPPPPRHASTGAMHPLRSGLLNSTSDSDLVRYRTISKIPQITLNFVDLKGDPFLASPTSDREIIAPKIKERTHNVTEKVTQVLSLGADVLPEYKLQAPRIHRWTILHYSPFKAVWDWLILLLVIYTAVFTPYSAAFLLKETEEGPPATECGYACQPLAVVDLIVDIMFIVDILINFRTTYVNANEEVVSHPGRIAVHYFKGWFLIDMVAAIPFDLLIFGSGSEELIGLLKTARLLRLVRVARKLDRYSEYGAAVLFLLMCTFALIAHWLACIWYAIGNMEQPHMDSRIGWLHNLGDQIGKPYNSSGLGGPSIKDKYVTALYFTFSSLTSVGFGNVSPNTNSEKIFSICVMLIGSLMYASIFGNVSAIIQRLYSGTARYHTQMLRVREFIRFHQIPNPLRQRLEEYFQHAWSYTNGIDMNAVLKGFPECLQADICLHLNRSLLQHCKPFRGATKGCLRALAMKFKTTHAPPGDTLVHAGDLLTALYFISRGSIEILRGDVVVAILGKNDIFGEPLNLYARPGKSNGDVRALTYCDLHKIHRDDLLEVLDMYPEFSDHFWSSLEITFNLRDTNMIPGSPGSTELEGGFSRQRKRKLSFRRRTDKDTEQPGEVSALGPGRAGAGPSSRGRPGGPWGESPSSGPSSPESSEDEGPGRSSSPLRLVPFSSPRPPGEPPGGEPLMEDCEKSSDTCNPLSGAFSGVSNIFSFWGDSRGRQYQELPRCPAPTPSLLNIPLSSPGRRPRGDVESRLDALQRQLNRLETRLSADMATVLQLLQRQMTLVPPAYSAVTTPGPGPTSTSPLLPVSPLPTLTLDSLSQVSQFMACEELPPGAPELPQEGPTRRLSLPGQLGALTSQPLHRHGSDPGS
Sequence of Nuclear receptor subfamily 1 group I member 2 (Rattus norvegicus) (Q9R1A7 whole entry, looked up): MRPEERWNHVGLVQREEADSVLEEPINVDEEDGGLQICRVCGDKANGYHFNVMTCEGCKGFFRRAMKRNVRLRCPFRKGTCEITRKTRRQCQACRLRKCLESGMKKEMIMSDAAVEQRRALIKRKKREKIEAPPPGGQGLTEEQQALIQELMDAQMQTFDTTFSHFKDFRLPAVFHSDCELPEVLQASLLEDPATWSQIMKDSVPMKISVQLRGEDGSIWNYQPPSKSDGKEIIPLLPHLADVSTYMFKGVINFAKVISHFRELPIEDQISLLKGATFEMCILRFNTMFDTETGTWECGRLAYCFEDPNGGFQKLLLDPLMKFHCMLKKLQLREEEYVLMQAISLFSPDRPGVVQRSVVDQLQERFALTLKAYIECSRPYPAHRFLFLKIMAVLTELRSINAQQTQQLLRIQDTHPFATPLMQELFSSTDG

CC(=O)Oc1ccc([N+](=O)[O-])cc1CCl
inactive: Potency [1] | Potency [3] | Potency [5] | Potency [7] | Potency [8] | Potency [9] | Potency [10] | Potency [11] | Potency [12]
active: Potency [2] 48.6 µM | Potency [4] 30.6 µM | Potency [6] 27.3 µM

Cc1ccccc1N=C(N)Nc1ccccc1C
active: Potency [8] 0.0156 µM
inactive: Potency [1] | Potency [2] | Potency [3] | Potency [4] | Potency [5] | Potency [6] | Potency [7] | Potency [9] | Potency [10] | Potency [11]

CCOC(=O)/C=C/C(=O)OCC
inactive: Potency [1] | Potency [2] | Potency [3] | Potency [4] | Potency [5] | Potency [6] | Potency [7] | Potency [8] | Potency [9] | Potency [13] | Potency [11] | Potency [12]

CCC(C)COC(=O)CC(C)C (stereo unspecified)
inactive: Potency [1] | Potency [2] | Potency [3] | Potency [4] | Potency [5] | Potency [6] | Potency [7] | Potency [8] | Potency [9] | Potency [11]

Oc1cccc(Nc2ccccc2)c1
inactive: Potency [1] | Potency [2] | Potency [3] | Potency [4] | Potency [5] | Potency [6] | Potency [11]
active: Potency [7] 63.8 µM | Potency [8] 37.1 µM | Potency [9] 13.2 µM | Potency [10] 11.7 µM | Potency [12] 29.5 µM

NC(=O)c1ccncc1
inactive: Potency [1] | Potency [2] | Potency [3] | Potency [4] | Potency [5] | Potency [6] | Potency [7] | Potency [8] | Potency [9] | Potency [13] | Potency [11]

CCCCCCCCC(CCCCCC)C(=O)O (stereo unspecified)
inactive: Potency [1] | Potency [2] | Potency [3] | Potency [4] | Potency [5] | Potency [6] | Potency [7] | Potency [8] | Potency [10] | Potency [11] | Potency [12]
active: Potency [9] 35.6 µM | Potency [13] 25.2 µM

O=C1Cc2cc(Cl)ccc2N1
active: Potency [13] 17.4 µM | Potency [10] 11 µM
inactive: Potency [1] | Potency [2] | Potency [3] | Potency [4] | Potency [5] | Potency [6] | Potency [7] | Potency [8] | Potency [11] | Potency [12]

CC(=O)OCC[N+](C)(C)C
active: Potency [1] 3.01 µM | Potency [10] 24.5 µM
inactive: Potency [2] | Potency [3] | Potency [4] | Potency [5] | Potency [6] | Potency [7] | Potency [8] | Potency [11]

Brc1cc2ccccc2c2ccccc12
active: Potency [9] 40.2 µM | Potency [10] 0.32 µM
inactive: Potency [1] | Potency [2] | Potency [3] | Potency [4] | Potency [5] | Potency [6] | Potency [8] | Potency [11]

Cc1cc(O)c(C)c(C)c1O
inactive: Potency [1] | Potency [2] | Potency [3] | Potency [4] | Potency [5] | Potency [6] | Potency [7] | Potency [9] | Potency [11]
active: Potency [10] 15.5 µM

NC1[C@H]2CN(c3nc4c(cc3F)c(=O)c(C(=O)O)cn4-c3ccc(F)cc3F)C[C@@H]12 (stereo partly specified)
inactive: Potency [1] | Potency [3] | Potency [5] | Potency [8] | Potency [9] | Potency [13] | Potency [10] | Potency [11] | Potency [12]
active: Potency [2] 29.8 µM | Potency [4] 3.76 µM | Potency [7] 26.6 µM

CNC(=O)c1cnn(-c2nc(N)c3ncn([C@@H]4O[C@H](CO)[C@@H](O)[C@H]4O)c3n2)c1
inactive: Potency [1] | Potency [2] | Potency [3] | Potency [4] | Potency [5] | Potency [6] | Potency [7] | Potency [9] | Potency [13] | Potency [10] | Potency [11] | Potency [12]

CC(C)C(O)(c1ccc(OC(F)(F)F)cc1)c1cncnc1 (stereo unspecified)
inactive: Potency [1] | Potency [2] | Potency [3] | Potency [4] | Potency [5] | Potency [6] | Potency [11]

CC(C)C=O
inactive: Potency [1] | Potency [2] | Potency [3] | Potency [4] | Potency [5] | Potency [6] | Potency [11]

CC=C(Cl)Cl
inactive: Potency [1] | Potency [2] | Potency [3] | Potency [4] | Potency [5] | Potency [6] | Potency [8] | Potency [13] | Potency [10] | Potency [11] | Potency [12]

O=C1c2ccccc2C(=O)C1c1ccc(Br)cc1
inactive: Potency [1] | Potency [2] | Potency [3] | Potency [4] | Potency [5] | Potency [6] | Potency [8] | Potency [11] | Potency [12]
active: Potency [14] 11.2 µM | Potency [15] 25.1 µM | Potency [16] 7.08 µM | Potency [9] 1.55 µM | Potency [13] 3.47 µM

Cc1cccc(O)c1N
active: Potency [4] 61.8 µM | Potency [8] 45.3 µM | Potency [9] 40.3 µM | Potency [13] 32 µM | Potency [10] 10.1 µM | Potency [12] 36 µM
inactive: Potency [1] | Potency [2] | Potency [3] | Potency [5] | Potency [7] | Potency [11]

Nc1ncnc2c1ncn2[C@H]1CC[C@@H](CO)O1
inactive: Potency [1] | Potency [2] | Potency [3] | Potency [4] | Potency [5] | Potency [6] | max activation [14] 1.66% | Potency [15] | Potency [16] | Potency [8] | Potency [13] | Potency [11] | Potency [12]
